# RE007 growth inh – less growth of the S. pombe RE007 Vpr strain; S. pombe RE007 Vpr strain, BacTiter-Glo ATP luminescence, 24 h; Potency, µM (series often up to 92.2 µM), actives largely listed as inhibitors; AID 651644; actives 0.21% (n = 360,000); active = well fitted falling curve with a large enough effect; inconclusive = small, poorly fitted or top-dose-only effect; inactive = no such curve, though single readings can be large or run the other way; also: nearly all actives have a fitted effect of over 50% in size
#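 Fission yeast RE007 carrying one integrated HIV-1 vpr copy, seeded at OD 0.01 in PMG+AL medium with 23 nL pinned compound. Grown 24 h at 30 degrees; viability read by BacTiter-Glo luminescence after 5 min.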
# Tb PYK inh – inhibitors of Trypanosoma brucei pyruvate kinase; TbPYK enzyme, Kinase-Glo Plus ATP luminescence, 45 min; Potency, µM (doses to about 76.8 µM), actives largely listed as inhibitors; actives 0.12% (n = 410,000); AID 624173; also: nearly all actives have a fitted effect of over 50% in size
#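 In this concentration-response screen, enzyme-free wells defined baseline while DMSO plates tracked drift. Each reaction combined TbPYK, substrate, compound and 130 uM ADP for 45 min at room temperature. Kinase-Glo Plus luminescence gave the signal.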
# Giardia FBPA inh-1 – inhibitors of Giardia lamblia fructose-1,6-bisphosphate aldolase. A8B2U2. purified Giardia FBPA. Potency, µM (highest dose often 59.6 µM), most hits filed as inhibitors. actives 0.71% (n = 290,000); also: nearly all actives have a fitted effect of over 55% in size
#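 Giardia FBPA (40 nM reagent) was preincubated 10 min at RT with compound (up to 57.5 uM final), then substrate plus GAPDH/TPI/NAD/arsenate coupling system with diaphorase/resazurin was added; resorufin fluorescence (525/598 nm) was read after 20 min.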
# Sm TGR inh – S. mansoni TGR enzyme inhibition. purified TGR, DTNB reduction, TNB absorbance 405 nm. Potency, µM (series often up to 114 µM), actives largely listed as inhibitors. actives 3% (n = 360,000). AID 485364; also: nearly all actives have a fitted effect of over 60% in size
#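 TGR 20 nM + NADPH 100 uM (dispensed conc.), cpd preinc 15 min RT; start with NADPH (500 uM addition) then DTNB (15 mM addition). Kinetic TNB absorbance, 405 nm filter. Four-parameter Hill fit across titration.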
# LmPK inh – LmPK (Leishmania mexicana) enzyme inhibition. purified LmPK, Kinase-Glo ATP luminescence, 1 h. Potency, µM (top dose mostly 57.5 µM), hits mostly inhibitors. actives 0.37% (n = 290,000). AID 1721
# Target sequence (Q27686 whole entry, looked up): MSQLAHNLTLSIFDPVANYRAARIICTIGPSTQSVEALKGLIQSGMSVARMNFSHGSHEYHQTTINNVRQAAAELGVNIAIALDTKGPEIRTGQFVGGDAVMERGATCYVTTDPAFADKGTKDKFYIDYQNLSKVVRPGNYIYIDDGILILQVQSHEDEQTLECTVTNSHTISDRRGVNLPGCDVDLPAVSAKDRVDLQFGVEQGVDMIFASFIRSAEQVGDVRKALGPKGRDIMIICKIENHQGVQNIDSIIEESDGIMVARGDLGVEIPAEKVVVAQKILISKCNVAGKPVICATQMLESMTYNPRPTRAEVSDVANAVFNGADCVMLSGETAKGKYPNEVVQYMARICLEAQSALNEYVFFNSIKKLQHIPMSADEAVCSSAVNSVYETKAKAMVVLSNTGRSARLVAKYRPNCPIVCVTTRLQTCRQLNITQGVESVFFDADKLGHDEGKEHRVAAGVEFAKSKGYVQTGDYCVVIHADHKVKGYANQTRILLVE
#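 ATP generated from ADP (0.1 mM) and PEP (0.5 mM) by 0.1 nM LmPK over 1 h at room temperature (pH 7.2 imidazole buffer) was detected by coupled luciferase luminescence. Values were normalized to uninhibited and no-enzyme wells.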
# Giardia growth – Giardia lamblia growth inhibition | Potency, µM (titrated, usually from 57.5 µM), actives largely listed as inhibitors | actives 5% (n = 1,500) | shares compounds with Giardia FBPA inh-1 | AID 2785 | Giardia lamblia trophozoite growth inhibition;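 also: trophozoites exposed to compound for 48 h at 37 °C; nearly all actives have a fitted effect of over 70% in size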
# Mammal cell tox – toxic to mammalian cells in Giardia aldolase counter-screen | AID 2786 | Potency, µM (highest dose often 57.5 µM), actives largely listed as inhibitors | mammalian cell viability counter-screen, qHTS | actives 4% (n = 1,500) | shares compounds with Giardia FBPA inh-1;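 also: Chinese hamster ovary cells used as mammalian cytotoxicity surrogate; viability measured as cellular ATP by luminescence; compound exposure lasted 48 h before reading; nearly all actives have a fitted effect of over 60% in size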
# Giardia FBPA inh-2 – confirmation of Giardia fructose-bisphosphate aldolase inhibitors | shares compounds with Giardia FBPA inh-1 | purified Giardia aldolase enzyme activity, qHTS | Potency, µM (doses to about 57.5 µM), most hits filed as inhibitors | actives 5% (n = 1,500) | AID 2787; also: nearly all actives have a fitted effect of over 45% in size
# Rabbit FBPA inh – selectivity test for Giardia aldolase inhibitors: rabbit aldolase; shares compounds with Giardia FBPA inh-1; Rabbit muscle FBPA enzyme inhibition, selectivity counter-screen; Potency, µM (top dose mostly 57.5 µM), actives largely listed as inhibitors; actives 4% (n = 1,500); AID 2794; also: nearly all actives have a fitted effect of over 60% in size
# GAPDH coupling – GAPDH inhibition flagged for Giardia aldolase hits | shares compounds with Giardia FBPA inh-1 | GAPDH coupling enzyme counterscreen, biochemical, qHTS | Potency, µM (highest dose often 57.5 µM), most hits filed as inhibitors | actives 6% (n = 1,500) | AID 2795; also: nearly all actives have a fitted effect of over 55% in size
# Numbers stand for hits; 0 = inactive; ? = inconclusive; - = not tested or not shown; [ ] = dose if it differs, or a comment. Only some compounds are listed: those with a hit (about 3.3% of all), similar ones and a draw of the others. Unless noted, calls follow the shape of the dose curve; as a rule, active = well fitted curve in the direction sought with a large enough effect; inconclusive = small, poorly fitted or top-dose-only effect, or another doubt; inactive = no such curve, though single readings can be large; an effect the other way counts as inactive or inconclusive.
SMILES,RE007 growth inh,Tb PYK inh,Giardia FBPA inh-1,Sm TGR inh,LmPK inh,Giardia growth,Mammal cell tox,Giardia FBPA inh-2,Rabbit FBPA inh,GAPDH coupling
Cc1cccn2c(=O)nc(SCC(=O)N3CCN(c4ccccc4)CC3)nc12,0,0,-,0,-,-,-,-,-,-
CC(C)NCC(=O)Nc1c2c(nc3ccccc13)CCC2,0,0,18µM,0,0,0[10.4 µM],0,0,0,0
COCCNC(=O)CSc1nc2sc(C)c(C)c2c(=O)n1-c1ccccc1,0,0,0,0,0,-,-,-,-,-
O=C(Nn1c(=S)[nH]c2ccccc2c1=O)c1ccncc1,0,0,15.8µM,0,0,0,0,0,0,0
CCOc1ccc(CN(C)CC(=O)Nc2cccc(S(=O)(=O)N(C)c3ccccc3)c2)cc1,0,0,19.9µM,0,0,?,0,0,0,0
O=C(CCN1CCc2ccccc2C1)Nc1ccccc1,0,0,15.8µM,0,0,0,0,0,0,0
COc1ccc2c(c1)CCc1c(C(=O)Nc3c(C)nn(Cc4ccccc4Cl)c3C)noc1-2,-,0,-,0,-,-,-,-,-,-
COc1ccc(NC(=O)N2c3ccccc3C(C)=CC2(C)C)cc1,0,0,0,0,0,-,-,-,-,-
Oc1cccc2nc3ccccc3nc12,?,0,17.7µM,?,0,0[10.4 µM],0,?,0,?
Nc1c(C(=O)Nc2ccc3c(c2)OCCO3)nnn1Cc1ccc(Cl)cc1,0,0,-,0,-,-,-,-,-,-
O=C(O)c1cc2ncc(CCO)cn2n1,0,0,15.8µM,0,0,0,0,0,0,0
COc1cc(OC)cc(C(=O)NC(=S)N2C[C@H]3C[C@H](C2)c2cccc(=O)n2C3)c1,0,0,11µM,0,0,0,0,0,0,0
Cc1cccnc1Nc1nc(-c2ccc(O)c(O)c2)cs1,0,0,10µM,?,0,0,0,0,0,0
CCn1nc(C)cc1-c1n[nH]c(=S)n1N,0,?,7.1µM,0,0,0,0,0,0,0
Cc1ccc(NC(=O)/C(=C\c2cccnc2)NC(=O)c2ccccc2)cc1,0,0,0,0,0,-,-,-,-,-
CC(CCl)n1c(=O)c2ccccc2n1S(C)(=O)=O (configuration not stated),0,0,-,-,-,-,-,-,-,-
CC(C)C[C@H](NC(=O)c1nc[nH]c1C(=O)NCCCCCNC(=O)OC(C)(C)C)C(=O)OC(C)(C)C,0,0,17.7µM,0,0,0,0,0,0,0
Cc1ccc(S(=O)Cc2ccc(C(=O)N3CCN(C(=O)c4ccco4)CC3)o2)cc1 (configuration not stated),0,0,-,?,0,-,-,-,-,-
CN1CCN(C(=O)c2ccc(CS(=O)(=O)c3c(Cl)cccc3Cl)o2)CC1,0,0,0,0,0,-,-,-,-,-
CCOC(=O)c1cc(OC(=O)c2ccccc2C)n(-c2ccccc2)n1,-,0,-,0,-,-,-,-,-,-
COc1cccc(/C=N/n2c(-c3cc(C)[nH]n3)n[nH]c2=S)c1O,0,?,5.6µM,0,0,?,0,0,?,0
Cc1ccccc1NC(=O)Cn1nc(-c2ccc(Cl)s2)ccc1=O,0,0,0,0,0,-,-,-,-,-
Cc1cccc(NC(=O)[C@H](Cc2ccccc2)NC(=O)[C@@H]2Cc3ccccc3CN2)c1,0,0,-,0,0,-,-,-,-,-
COc1ccc(C2CC(=O)c3cc(-c4nc(-c5cccc([N+](=O)[O-])c5)cs4)c(=O)n(-c4ccc(F)cc4)c3C2)cc1 (configuration not stated),-,0,-,0,-,-,-,-,-,-
